Screening data as filed in PubChem BioAssay.
In the library only some 11% were active in any assay of this set; here they are far more common.
BAZ2B inh – inhibitors of human BAZ2B bromodomain. Q9UIF8. AlphaScreen BAZ2B-H3K14Ac peptide displacement. Potency, µM (series often up to 114 µM), usual class: inhibitors. 360,000 tested, 4.4% active; further: nearly all actives have a fitted effect of over 60% in size
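Complex of BAZ2B and biotin-H3K14Ac (50 nM apiece) forms over 30 min at RT, then faces library compounds up to 110 uM for another 30 min; AlphaScreen beads added, 20 min dark incubation, luminescence read.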
G9a block – blocks human histone lysine methyltransferase G9a. AID 504332. Q96KQ7. Potency, µM (doses to about 102 µM), most hits filed as inhibitors. 350,000 tested, 8.8% active. G9a H3K9 monomethylation, AlphaScreen, 2 h; further: nearly all actives have a fitted effect of over 75% in size
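Compounds were preincubated with 20 nM G9a for 15 min, after which biotinylated H3K9 peptide (500 nM) and SAM (20 uM) started a 2 h room-temperature reaction. Monomethylated product was quantified by antibody-based AlphaScreen chemiluminescence.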
HP1b binding inh – inhibitors of HP1-beta chromodomain binding to methylated histone tails; AlphaScreen HP1-beta / biotin-H3K9me3 peptide binding; Potency, µM (doses to about 114 µM), most hits filed as inhibitors; 390,000 tested, 0.56% active; further: nearly all actives have a fitted effect of over 70% in size
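Compound inhibition of the preformed complex between 50 nM HP1-beta and 50 nM biotinylated H3K9me3 peptide was read by AlphaScreen. Buffer was PBS pH 7.4 with 0.01% Tween-20. Incubations ran 30 min at room temperature, with 10 ug/mL donor/acceptor beads.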
L3MBTL1 inh – blocks human L3MBTL1; AlphaScreen L3MBTL1–H3K9me1 peptide binding; Potency, µM (titrated, usually from 57.1 µM), usual class: inhibitors; 230,000 tested, 0.66% active; AID 485360; further: nearly all actives have a fitted effect of over 60% in size
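Displacement of a biotinylated histone H3(1-15) peptide monomethylated at Lys9 (75 nM) from L3MBTL1 (50 nM) was measured by AlphaScreen after a 30 min room-temperature compound incubation; cefsulodin titration served as intraplate control.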
JMJD2A Tudor – blocks the human JMJD2A Tudor domain. 390,000 tested, 4.4% active. AID 504339. AlphaScreen JMJD2A-Tudor / H3K4me3 peptide binding. Potency, µM (highest dose often 114 µM), actives largely listed as inhibitors; further: nearly all actives have a fitted effect of over 50% in size
Target sequence (O75164 whole entry, looked up, the tested form may be a part): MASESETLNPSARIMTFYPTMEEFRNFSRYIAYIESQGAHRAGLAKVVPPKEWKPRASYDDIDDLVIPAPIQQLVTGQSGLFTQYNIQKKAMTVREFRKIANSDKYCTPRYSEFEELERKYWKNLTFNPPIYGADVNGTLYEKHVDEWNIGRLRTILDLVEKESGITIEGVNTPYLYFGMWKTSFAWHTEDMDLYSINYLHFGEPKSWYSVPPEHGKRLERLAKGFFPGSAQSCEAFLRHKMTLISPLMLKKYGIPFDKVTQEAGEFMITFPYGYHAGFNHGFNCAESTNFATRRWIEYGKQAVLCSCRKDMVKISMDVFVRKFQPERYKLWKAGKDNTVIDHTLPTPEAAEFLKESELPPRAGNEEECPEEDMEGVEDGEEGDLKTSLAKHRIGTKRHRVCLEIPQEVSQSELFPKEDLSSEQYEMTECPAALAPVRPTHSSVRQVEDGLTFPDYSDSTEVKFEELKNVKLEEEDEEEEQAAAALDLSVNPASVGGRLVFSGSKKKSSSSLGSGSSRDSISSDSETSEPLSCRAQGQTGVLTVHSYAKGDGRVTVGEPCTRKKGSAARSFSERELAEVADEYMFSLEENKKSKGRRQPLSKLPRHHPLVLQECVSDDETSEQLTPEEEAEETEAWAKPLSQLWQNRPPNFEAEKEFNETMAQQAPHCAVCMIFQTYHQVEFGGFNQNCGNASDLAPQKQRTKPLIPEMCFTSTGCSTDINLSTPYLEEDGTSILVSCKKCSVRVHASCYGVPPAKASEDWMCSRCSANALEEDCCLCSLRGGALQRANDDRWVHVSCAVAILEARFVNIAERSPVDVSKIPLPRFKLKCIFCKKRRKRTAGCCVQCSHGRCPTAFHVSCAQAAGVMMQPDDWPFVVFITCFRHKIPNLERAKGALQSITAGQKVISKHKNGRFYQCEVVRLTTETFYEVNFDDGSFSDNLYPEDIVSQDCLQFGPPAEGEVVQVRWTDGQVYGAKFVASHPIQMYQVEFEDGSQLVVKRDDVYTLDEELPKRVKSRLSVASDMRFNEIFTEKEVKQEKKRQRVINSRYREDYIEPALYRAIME
Large screens that a line does not name were inactive. The call rests on the fitted dose curve; in most records, active means well fitted inhibition curve with a large enough effect; inconclusive means small, poorly fitted or top-dose-only effect; inactive means no such curve, though single readings can be large or run the other way.

N/C(=N\OS(=O)(=O)c1ccccc1)c1ccncc1	BAZ2B inh inconclusive
CCOc1ccc(S(=O)(=O)N(CC(=O)NCCSc2ccccc2)c2ccccc2)cc1	none (no result: L3MBTL1 inh)
O=C(NCc1ccco1)c1nn2c(C(F)(F)F)cc(-c3cccs3)nc2c1Br	BAZ2B inh inconclusive, G9a block 50µM (no result: L3MBTL1 inh)
Cc1c(Cl)cccc1NS(=O)(=O)c1ccc(NS(=O)(=O)c2ccc3c(c2)OCCO3)cc1	G9a block inconclusive (no result: L3MBTL1 inh)
O=C(Nc1ncn[nH]1)c1cccc(F)c1	BAZ2B inh 50µM, JMJD2A Tudor inconclusive (no result: HP1b binding inh)
COc1cccc(CNC(=O)Cn2nc(N3CCN(c4ccccc4OC)CC3)ccc2=O)c1	none (no result: L3MBTL1 inh)
COC(=O)c1ccc([C@H]2Nc3ccc(S(=O)(=O)Nc4cccc(C)c4)cc3[C@H]3C=CC[C@H]32)cc1	BAZ2B inh 40µM, G9a block 4.5µM, JMJD2A Tudor 35µM (no result: L3MBTL1 inh)
NC(Cc1cc(I)c(Oc2cc(I)c(O)c(I)c2)c(I)c1)C(=O)O (stereo not given)	none (no result: BAZ2B inh, HP1b binding inh, L3MBTL1 inh, JMJD2A Tudor)
COc1cc(NC(=O)Nc2ccccc2)c(OC)cc1NC(=O)CN1CCCCC1	BAZ2B inh 50.1µM, HP1b binding inh inconclusive, JMJD2A Tudor 39.8µM (no result: L3MBTL1 inh)
O=C(O)c1ccc(-c2ccccc2C(F)(F)F)o1	BAZ2B inh inconclusive (no result: L3MBTL1 inh)
COC(=O)c1ccc(C(=O)OC)nc1	none
CCOC(=O)c1cc(-c2ccccc2)n(CCCC(=O)Nc2ccc(C)cc2Cl)c1C	none (no result: L3MBTL1 inh)
O=C(O)CCCCCNc1nc(=S)[nH]c2ccccc12	BAZ2B inh inconclusive, G9a block inconclusive, JMJD2A Tudor 22.4µM
COc1ccc(N2CC(NC(=O)c3ccc(S(=O)(=O)N4CCCCC4)cc3)CC2=O)cc1 (stereo not given)	none (no result: L3MBTL1 inh)
O=C1/C(=C\c2cc([N+](=O)[O-])ccc2O)SC(=S)N1Cc1ccc(Cl)cc1	BAZ2B inh 25.1µM, G9a block 20µM, JMJD2A Tudor 35.5µM (no result: L3MBTL1 inh)
CCOC(=O)c1[nH]c(C)c(/C(O)=C2\C(=O)C(=O)N(CCCN3CCOCC3)C2c2cccnc2)c1C (stereo not given)	G9a block 22µM
NCCN1C(=O)S/C(=C\c2ccc3c(c2)OCO3)C1=O	G9a block 45µM (no result: L3MBTL1 inh)
COc1cc2ccccc2cc1C(=O)Nc1ccc2oc(-c3ccc(Cl)cc3)nc2c1	G9a block inconclusive (no result: L3MBTL1 inh)
COc1ccc(NC(=O)Cn2nnc(C(=O)NCc3ccc4c(c3)OCO4)c2N)c(OC)c1	JMJD2A Tudor 28µM (no result: L3MBTL1 inh)
O=C1OC(C(=O)Nc2nccs2)Cc2ccccc21 (stereo not given)	none (no result: L3MBTL1 inh)
c1ncc(CC2CCNCC2)[nH]1	none (no result: BAZ2B inh, HP1b binding inh, L3MBTL1 inh, JMJD2A Tudor)
COc1ccc(/C=N/NC(=O)c2nnn(-c3nonc3N)c2-c2cccs2)cc1OC	BAZ2B inh 56.2µM (no result: L3MBTL1 inh)
Cc1cc(=O)oc2cc(NC(=O)C(C)Oc3ccc(F)cc3)ccc12 (stereo not given)	G9a block 44.7µM
c1ccc(Cc2nn3c(C4COc5ccccc5O4)nnc3s2)cc1 (stereo not given)	G9a block 5µM
CCOc1ccc(OCC)c(Nc2cc(C)nc3nc(-c4ccco4)nn23)c1	none (no result: L3MBTL1 inh)
COc1ccc(-n2c(SCc3ccccc3)nc3c([nH]c4ccccc43)c2=O)cc1	none (no result: L3MBTL1 inh)
CC(=O)NNc1cc(N2CCOCC2)nc(N2CCOCC2)n1	G9a block 45µM (no result: L3MBTL1 inh)
Fc1cccc(Cl)c1-c1nnc2ccc3ccccc3n12	G9a block 31.6µM (no result: BAZ2B inh)
CCSc1nnc(CNC(=O)C23CC4CC(CC(C4)C2)C3)n1Cc1ccccc1	G9a block 32µM, JMJD2A Tudor inconclusive
O=C1ON=C(c2ccccc2)/C1=C\c1ccco1	BAZ2B inh inconclusive, G9a block 32µM, L3MBTL1 inh 22µM
O=C(NN=C1CCCCCCC1)C(=O)NC1CCCCC1	none
COc1cc(C(=O)Nc2nnc(SCC(=O)NCC3CCCO3)s2)cc(OC)c1OC (stereo not given)	BAZ2B inh inconclusive, G9a block 71µM (no result: L3MBTL1 inh)
CCN(CC(=O)Nc1ccc(C(=O)Nc2ccc(OC)cc2)cc1)Cc1nc2ccccc2c(=O)[nH]1	G9a block 35.5µM
O=C(O)c1cc(-c2ccccc2)c(N2CCOCC2)s1	G9a block 79.4µM (no result: L3MBTL1 inh)
Cc1ccc(S(=O)(=O)Nc2ccc(-c3ccc(N4CCCCCC4)nn3)cc2)c(C)c1	none (no result: L3MBTL1 inh)
O=C(Nc1ccccc1N1CCCC1)c1cc(S(=O)(=O)N2CCOCC2)ccc1Cl	G9a block 50µM
CCOc1ccc(NC(=O)CCC(=O)NNC(=O)COc2ccccc2C)cc1	none (no result: G9a block)
N#CCCn1c(=O)c(-c2ccc(F)cc2)nc2cnc(N3CCOCC3)nc21	none (no result: BAZ2B inh, HP1b binding inh, L3MBTL1 inh, JMJD2A Tudor)
COc1ccc(NC(=O)Cn2nnc(C(=O)NCc3ccc4c(c3)OCO4)c2N)cc1	none
CC(C)Nc1nc(NC(N)=S)nc(NC(C)(C)C)n1	G9a block 8.9µM
O=C(CSc1nc2ncc(Cl)cc2[nH]1)Nc1cccc(F)c1	G9a block 50µM (no result: L3MBTL1 inh)
CCN1C(C)=C(C)S/C1=C1\SC(=S)N(C2CCCCC2)C1=O	none
